This is part of a sample that, as a whole, favours compounds with a hit. Of some 83,000 tested, about 20% had one in any assay.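 For each line, cells grew in 96-well plates with the test compound present at a single concentration for 48 hours.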 Values without a mark were called inactive. Active and inactive are the calls of the source. Rule for the calls: active = growth percent below 10; inactive = the rest.

In this assay the test system is MOLT-4 leukemia. Kind of assay: NCI-60 one-dose screen, 48 h (100 = growth as untreated, 0 = no growth, -100 = all killed). The conditions noted are these: 10 µM unless noted.
For `C=CCn1c(C)nc2cc(Nc3nc(N4CCCC4)nc4ccccc34)ccc21`, the growth is 49.9%.

Take `Cc1ccc(/C=C/c2c(C(=O)/C=C/c3ccc(Cl)cc3)c(C)nc3ccccc23)cc1`: the growth is 0.928% (active).

Take `COc1cc(/C=C/C(=O)c2cccc(-n3cc(-c4ccccc4)[nH]c3=O)c2)ccc1O`: the growth is 6.81% (active).

Regarding `C=CCOC1=CC(=O)c2ccccc2C1=O`, the growth was 65.8%.

For `Cn1cc(-c2csc(-c3ccccc3)n2)c2cccnc21`, the growth is -8.37% [100 µM] (active).

In the case of `c1ccc(-c2nc([P+](c3ccccc3)(c3ccccc3)c3ccccc3)c(N3CCOCC3)o2)cc1`, the growth was 7.65% (active).

`O=C(COc1ccc(/C=C2\Oc3ccccc3C2=O)cc1)Nc1nc2c(s1)CCCC2`: the growth is -64.3% (active).

With `COc1ccc(C2c3ccc4ccccc4c3Oc3nc(C)[nH]c(=O)c32)cc1` (configuration not stated), the growth is 115%.

`O=C1/C(=C\c2c[nH]c3ccccc23)c2ccccc2N1c1c(Cl)cccc1Cl`: the growth is -13.1% (active).

For the compound `Cc1cc(/C=C\c2ccc3ccccc3[n+]2C)c(O)c2ncccc12`, the growth was 0.695% (active).

As to `O=C1N=c2cc3c(cc2=C/C1=C/c1sc(=S)n(CCc2ccc(O)cc2)c1O)OCCO3`, the growth is 21.5%.

Regarding `N#Cc1nc(C#N)c(Sc2ccccc2)c(Sc2ccccc2)c1Sc1ccccc1`, the growth was -19.2% (active).

Turning to `O=C(c1ccccc1)c1c(/C=C/c2ccc(Cl)cc2)nc2ccccc2c1/C=C/c1cccs1`, the growth was 94.2%.

`COc1ccc2[nH]c(O)c(/C=c3/cc4c(c(-c5ccc(F)c(OC)c5)n3)=Nc3ccccc3-4)c2c1`: the growth is 1.77% (active).

On to `COc1cc(/C=C2\C(=O)ON=C2C)cc(OC)c1OC`, for which the growth was 102%.

Consider `COc1cc2c(cc1-c1c(C)noc1C)ncc1nc(C3CCC(F)(F)CC3)n(C3CCC(OC(F)F)CC3)c12` (configuration not stated), for which the growth is 59.7%.

Regarding `CCN(CCNc1ccc(C)c2sc3ccccc3c(=O)c12)CC(C)(C)O`, the growth was 40%.

`COc1ccc(C(=NN=C(N)N)c2ccc(OC)cc2)cc1`: the growth was 40%.

In the case of `Cc1c(C(=O)N[C@@H](Cc2ccccc2)C(=O)C(=O)NCCc2ccccc2)[nH]c2ccccc2c1=O`, the growth is 86.8%.

On to `CC1(c2ccccc2)NC(=O)N(NC(=O)CSc2nc(-c3cccs3)nc3ccccc23)C1=O` (configuration not stated), for which the growth is 73.5%.

With `CCCCc1ccc(Nc2ccc(Nc3ccc(CCCC)cc3S(=O)(=O)O)c3c2C(=O)c2ccccc2C3=O)c(S(=O)(=O)O)c1`, the growth was 96.8%.

Consider `O=C(Nc1ccc(Cl)cc1)Nc1ccc(Cl)c(C(F)(F)F)c1`, for which the growth was -9.08% (active).

As for `COc1cc(/C=N/Nc2ncc(-c3cc4cc5c(cc4o3)OCO5)s2)cc(OC)c1OC`, the growth is 18.6%.

For the compound `COc1ccc(-c2nc3c(N)c(CO)c(C)nc3o2)cc1`, the growth was 96.3%.

In the case of `c1ccc(Nc2nc(-c3ccccn3)cs2)nc1`, the growth was 14.2%.

In the case of `Cc1ccc(S(=O)(=O)Oc2cc(OS(=O)(=O)c3ccc(C)cc3)cc(OS(=O)(=O)c3ccc(C)cc3)c2)cc1`, the growth is 82.2%.

With `COc1ccc(C2C(c3nn[nH]n3)=C(N)Oc3c2ccc2ccccc32)cc1` (configuration not stated), the growth is 52.6%.

These data come from PubChem BioAssay (NCI).
